Test results: the supplement of paper PMC6555819

These sequences were tested on VDR:RXRa (NR concentration 270 nM, RXRa partner concentration 90 nM) (assay: PBM binding z-score (relative to random genomic background probes); higher = stronger binding; sequences stand for … in GC…GCGATTGACAGCGTAGAATGAAGG).
Experimental: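 Protein-binding microarray (Agilent 4x180K custom design, double-stranded 60-nt probes: 5' GC cap, 34-nt variable region, 24-nt constant primer region; full probe sequence given). Purified or IVT nuclear receptor:RXRα heterodimers (3:1 NR:RXRα, mostly 270:90 nM) or homodimers were incubated for 1 h in PBS with 2% milk and no ligand, then detected with Alexa488 antibodies. Fluorescence from o1-orientation probes (~5 replicates averaged) was converted to z-scores against 500 random hg19 background probes. Variable regions are seed direct-repeat (DR0–DR5) sites, all their single-nucleotide variants and half-site ablations.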

Q: With CTCGTAAGGTCGTGCTCAGGTGAGTATACCAAAC as the sequence, how does the PBM binding z-score read?
A: 2.61

Q: CGTCCAAGGTCATAGGAGGTCAGTGAGGACAGAT was tested. Which PBM binding z-score did it give?
A: 7.07

Q: ATCGACAGGTCGAGGTGAGTATAGAGAAAGGGAA was tested. Which PBM binding z-score did it give?
A: 0.389

Q: How did the PBM binding z-score turn out when ACTAGAAGGCCAAGTTTGGGTCACTCAAACAAAG was run?
A: 1.28

Q: With CGAACGAGGGCATGGGTTGATAGCAAATGCCGAT as the sequence, how does the PBM binding z-score read?
A: 1.45

Q: TAGCCTAGGTCCGATCGGGCCAGTATACGCTATA was tested. Which PBM binding z-score did it give?
A: -0.91

Q: Which PBM binding z-score does the source give for CCTAGTTGGTCAAGAGGTCACACACCGGATATGA here?
A: 4.64

Q: Which PBM binding z-score does the source give for ACAGACAGTTGAGTGAAGGTAACTCAGCTGGACG here?
A: -0.356

Q: TTACCAAGGTGAGCTGAGATCGTTGATCCAACTC was tested. Which PBM binding z-score did it give?
A: -0.473

Q: For ACTATTAGTTGACTTAGGGCATCCGATACGACGC, which PBM binding z-score is on record?
A: 0.439

Q: TAGCCTACGTCAGATCGGGCCAGTATACGCTATA was tested. Which PBM binding z-score did it give?
A: -0.713

Q: With CTACCAAGGTGAACAAGGTCTTTGATTACTATTC as the sequence, how does the PBM binding z-score read?
A: 3.6

Q: Which PBM binding z-score does the source give for AAATGTAGGTTAGCTGGGGTCATTCAGACTAGGC here?
A: 6.03

Q: Which PBM binding z-score does the source give for CAAACTAGGTCAAGGTCATAGTCGGTTTGTGCCA here?
A: 5.01

Q: CAAACTAGCTCAAAGGTCAAAGTCGAGCCAACCA was tested. Which PBM binding z-score did it give?
A: 4.72

Q: AGTCAAAGTTCACTAAGTAACGTAAGATTCAGCT was tested. Which PBM binding z-score did it give?
A: 3.9

Q: How did the PBM binding z-score turn out when CCGACTGGGGCATAAGGTTCCCATAAGCCAGCCC was run?
A: -0.0761

Q: CATACGGGGTCAGCTAGGCCAGAGTAGGGACGGC was tested. Which PBM binding z-score did it give?
A: 6

Q: GCGACTGGAGCAAAGCAGGTTACCATAAGGTTGG was tested. Which PBM binding z-score did it give?
A: -0.418

Q: With ACTATTAGTTGAGAAGAGGGCAACCGATAGGTTG as the sequence, how does the PBM binding z-score read?
A: 0.507

Q: Which PBM binding z-score does the source give for ACTAGCAGACCAAGGGTCACTCAAGATTAGTCCG here?
A: 2.58

Q: Which PBM binding z-score does the source give for AGCATGAGGTTATACGTAGATCAGGGAAGAAAGT here?
A: 1.44

Q: For GATACAGGGTCAAAGCCAGAGTACGCGTATTGAT, which PBM binding z-score is on record?
A: 4.5

Q: How did the PBM binding z-score turn out when ATACCAAGGTGATCGTGAGGTCGGTGATACTAAC was run?
A: 0.863

Q: TCTTGTAGATCAATAGAGGTTGAGAAAGTGCGCT was tested. Which PBM binding z-score did it give?
A: 0.789

Q: For GCATATAGGTAATACAAGGTGAAGGTCCGATTGT, which PBM binding z-score is on record?
A: 0.155

Q: For CTCAAAAGGTCGTGCTCAGGTGAGTATACCAAAC, which PBM binding z-score is on record?
A: 3.5

Q: Which PBM binding z-score does the source give for ACTAGTTGATCAGCTGAGGTCACACACAATTCGG here?
A: 4.02

Q: How did the PBM binding z-score turn out when GCTGGGAGGACAAGGTCAGAGCTTTGTCCGTAGA was run?
A: 1.4

Q: With CCTTACGGGTCAAGGTCATAGCACGGGTGGTACG as the sequence, how does the PBM binding z-score read?
A: 5.14

Q: How did the PBM binding z-score turn out when GCTGCTAGGTCAACTTATGGTCAGCTAAAGCTCG was run?
A: 2.04

Q: Which PBM binding z-score does the source give for ATCGATAGGTCGACGAGGTGAGTATACACCGTTT here?
A: 2.96

Q: Which PBM binding z-score does the source give for ATATGTTGGTTATCGGGTCATTCAGTTTGCGCAT here?
A: 4.86

Q: How did the PBM binding z-score turn out when TATACAGGGTCAAAGGCCAGCGTACGAATGTCGA was run?
A: 4.73

Q: CGTCCAAGGTCCGCAGGTCAGTGAAAGCGACGTG was tested. Which PBM binding z-score did it give?
A: -0.111

Q: ATATGTAGGTTAAGGGTCACTCAGGTTGGTTCGC was tested. Which PBM binding z-score did it give?
A: 5.43

Q: TCATATAGGTAATAGAGGTGAAAGTCGGCATCTA was tested. Which PBM binding z-score did it give?
A: 2.08

Q: TTATCAAGGTGAGCTGAGGTCGTTGATCCAACTC was tested. Which PBM binding z-score did it give?
A: 3.93

Q: Which PBM binding z-score does the source give for ATATGTAGTTTACATCCGGGTCATTCAGGCTATG here?
A: 3.49

Q: For CCAACGAGGGCATGAGTTGATAGCAAATGCCGAT, which PBM binding z-score is on record?
A: 1.09
